Assay [1] deals with Alpha-galactosidase A (Homo sapiens) (UniProt P06280). The experiment in a line: Counterscreen for Glucocerebrosidase Inhibitors: qHTS Assay for Human alpha-Galactosidase at pH 4.5 (AID 992). Further: 0% is about no effect. Summed up:
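Read-out is 4-methylumbelliferone fluorescence (365 nm excitation, 440 nm emission) after a pH 10 NaOH/glycine stop. Reactions held 2 nM enzyme and 80 uM substrate at pH 4.5 for 20 min at room temperature.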

Assay [2] addresses alpha-glucosidase (Oryza sativa, rice) (UniProt Q653V4). In words: Counterscreen for Glucocerebrosidase Inhibitors: qHTS Assay for Rice alpha-Glucosidase at pH 5.0 (AID 997).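 Further: 0% = full activity with enzyme and -100% = basal without enzyme.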 Put shortly:
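Rice alpha-glucosidase (4 nM final) with 400 uM 4-methylumbelliferyl-alpha-D-glucopyranoside in citrate buffer pH 5.0, 20 min at room temperature, stopped at pH 10; fluorescence 365/440 nm, compounds 0.7 nM–77 uM, AC50 from Hill fits.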

Assay [3] in a line: qHTS Assay for Lipid Storage Modulators (AID 1519; calls by dose curve; on activity change, negative = inhibition: on the % scale 0 is the no-effect control and ±100 the full control effect). The conditions noted are these: Drosophila S3 cells, BODIPY lipid droplet/cell ratio, laser cytometry, cells loaded with oleic acid. Put shortly:
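Cells seeded at 5,000 per well were treated with compounds over a concentration series and loaded with oleic acid (400 uM, as added). Lipid droplet fluorescence (488 nm excitation, 500-530 nm channel) was read by laser-scanning cytometry and normalized to 20 uM Triacsin C.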

Assay [4] addresses DNA repair nuclease/redox regulator APEX1 (Homo sapiens) (UniProt P27695). In words: qHTS Validation Assay for Inhibitors of the Human Apurinic/apyrimidinic Endonuclease 1 (APE1) (AID 1705;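 further: TAMRA fluorescence gain over two minutes as APE1 cuts a quenched THF abasic duplex; on the % scale 0 is the no-effect control and ±100 the full control effect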). Put shortly:
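Substrate: 50 nM final fluorophore/quencher THF-abasic duplex. Enzyme preincubated with compounds 15 min, RT. Progress derived from fluorescence difference, third minus first kinetic read.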

Assay [5] in a line: Counterscreen for APE1 Inhibitors: Fluorescent Dye Displacement Validation Assay (AID 1707).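 Further: plate controls were ThO with dsDNA and no compound for no effect and ThO without dsDNA for full effect.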 Put shortly: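 ThO 250 nM + dsDNA 50 nM (THF abasic site, 5'-TAMRA), Tris-HCl pH7.5/50mM NaCl/2 mM MgCl2/0.01% Tween-20; compounds pin-transferred; ex 480/em 540 nm endpoint. Neutral = no compound; no-DNA ThO wells = negative control.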
Assay [6] can be described thus: Validation of Assay for Modulators of Lamin A Splicing (AID 1459; active means well fitted curve in the direction sought with a large enough effect in the signal ratio; the % refers to the signal ratio;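 further: cells exposed to compound for two days before reading; 0% is about no effect; ratio rise marks activators and ratio drop marks inhibitors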). Put shortly: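 Dual-reporter HeLa S3 line (lamin A-EGFP minigene, DsRed2) treated with compounds 48 hrs, 0.5% DMSO final. Endpoint: EGFP/DsRed2 total intensity ratio from laser-scanning microplate cytometry.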
[7] abbreviates: measured here: cell count channel max response.
Where [8] appears, read: measured here: lipid channel max response.

Several values for one entry are separate records, joined by “and”; a condition that tells them apart may be missing. Identical values can stand only once. Records with an inconclusive call do not appear. Activity calls are given as the source filed them. Unless noted, the call rests on the fitted dose curve; in most records, active means well fitted curve in the direction sought with a large enough effect; inconclusive means small, poorly fitted or top-dose-only effect, or another doubt; inactive means no such curve, though single readings can be large; an effect the other way counts as inactive or inconclusive.

This is an account of results in PubChem BioAssay (NCATS).

Sequence of Alpha-galactosidase A (Homo sapiens) (P06280 whole entry, looked up): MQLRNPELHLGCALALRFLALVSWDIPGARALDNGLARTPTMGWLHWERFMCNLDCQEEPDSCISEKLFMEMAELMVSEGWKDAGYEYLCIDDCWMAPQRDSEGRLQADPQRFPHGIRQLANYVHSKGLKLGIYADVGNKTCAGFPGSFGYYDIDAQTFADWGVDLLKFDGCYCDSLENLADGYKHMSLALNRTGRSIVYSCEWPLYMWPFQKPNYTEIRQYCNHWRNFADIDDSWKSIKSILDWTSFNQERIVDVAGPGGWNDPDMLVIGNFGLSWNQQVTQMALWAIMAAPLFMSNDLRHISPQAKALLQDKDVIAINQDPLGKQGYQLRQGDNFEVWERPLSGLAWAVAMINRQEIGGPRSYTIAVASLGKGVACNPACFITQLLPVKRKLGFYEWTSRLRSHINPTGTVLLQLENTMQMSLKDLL
Sequence of DNA repair nuclease/redox regulator APEX1 (Homo sapiens) (P27695 whole entry, looked up): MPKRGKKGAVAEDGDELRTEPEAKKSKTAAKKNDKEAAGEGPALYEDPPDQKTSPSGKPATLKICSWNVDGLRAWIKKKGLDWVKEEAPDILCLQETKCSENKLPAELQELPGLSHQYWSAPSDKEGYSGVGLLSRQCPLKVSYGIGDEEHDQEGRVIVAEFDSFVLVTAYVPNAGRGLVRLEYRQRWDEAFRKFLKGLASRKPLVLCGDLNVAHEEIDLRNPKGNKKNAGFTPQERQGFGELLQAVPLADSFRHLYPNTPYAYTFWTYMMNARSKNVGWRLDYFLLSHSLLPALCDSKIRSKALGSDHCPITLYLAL

Consider `CN1CCN(C2=Nc3ccccc3Oc3ccc(Cl)cc32)CC1`, for which the compound was classed as inactive in assay [1], in assay [2] and in assay [5]. Also, the activity change, negative = inhibition in assay [3] (at 25.7 µM (top of the series)) was -4.84% (inactive); in assay [3] (at 57.5 µM (top of the series)), 10% (inactive) and 2.23% (inactive). In addition, the max response in assay [3] (setting [7]) was 14.9% and 0.863% and -23%; in assay [3] (setting [8]), 7.38% and 8.12% and -19.5%. Moreover, the Potency entry in assay [4] was “inactive”.

For `O=C(O)CP(=O)(O)O`, the call in assay [1], in assay [2], in assay [6] and in assay [5] was inactive. In assay [4], the Potency result is “inactive”.

Take `CCN(CC)CCNC(=O)c1cc(S(C)(=O)=O)ccc1OC`: the call in assay [1], in assay [2] and in assay [5] was inactive. In addition, the activity change, negative = inhibition in assay [3] (at 25.7 µM (top of the series)) is -2.02% (inactive); in assay [3] (at 57.5 µM (top of the series)), 7.41% (inactive) and 1.69% (inactive). For the same compound, the max response in assay [3] (setting [7]) was -4.82% and 19.9% and -18.4%; in assay [3] (setting [8]), -8.3% and 33.5% and -17.4%. For the same compound, the Potency entry in assay [4] is “inactive”.

Turning to `CCCCCCCC/C=C\CCCCCCCC(=O)NCc1ccc(O)c(OC)c1`, the activity change, negative = inhibition in assay [3] (at 57.5 µM (top of the series)) was -24.2% (inactive). The max response was 15.7% in assay [3] (setting [7]) and -12.6% in assay [3] (setting [8]).

With `CN(C)CCCN1c2ccccc2Sc2ccc(C(F)(F)F)cc21`, the call in assay [1], in assay [2] and in assay [5] was inactive. Also, the values for the activity change, negative = inhibition in assay [3] (at 25.7 µM (top of the series)) and in assay [3] (at 57.5 µM (top of the series)) were -1.52% (inactive) and 3.48% (inactive), respectively. For the same compound, the max response is -5.7% and 9.08% in assay [3] (setting [7]); -9.54% and 14.3% in assay [3] (setting [8]). Further, the Potency entry in assay [4] is “inactive”.

In the case of `CN(C)CCOC(=O)COc1ccc(Cl)cc1`, the outcome in assay [1], in assay [2] and in assay [5] was inactive. Also, the activity change, negative = inhibition in assay [3] (at 25.7 µM (top of the series)) is 0.143% (inactive); in assay [3] (at 57.5 µM (top of the series)), 11.6% (inactive) and 1.09% (inactive). Besides, the max response is 1.9% and 22.5% and -10.8% in assay [3] (setting [7]); 1.25% and 39.9% and -9.35% in assay [3] (setting [8]). Besides, the Potency result in assay [4] is “inactive”.

For the compound `CCn1cc(C(=O)O)c(=O)c2cc3c(cc21)OCO3`, the compound was classed as inactive in assay [1], in assay [2] and in assay [5]. Besides, the activity change, negative = inhibition in assay [3] (at 25.7 µM (top of the series)) was -1.05% (inactive); in assay [3] (at 57.5 µM (top of the series)), 2.77% (inactive). Moreover, the max response was 12% and 70.6% in assay [3] (setting [7]); 10.4% and 75.7% in assay [3] (setting [8]).

For `CC(C)(Oc1ccc(CCNC(=O)c2ccc(Cl)cc2)cc1)C(=O)O`, the activity change, negative = inhibition in assay [3] (at 25.7 µM (top of the series)) was -0.881% (inactive). The max response was -0.576% in assay [3] (setting [7]) and -0.58% in assay [3] (setting [8]).

As for `CC1=NS(=O)(=O)c2cc(Cl)ccc2N1`, the outcome in assay [1], in assay [2] and in assay [5] was inactive. For the same compound, the activity change, negative = inhibition in assay [3] (at 25.7 µM (top of the series)) was 4.02% (inactive); in assay [3] (at 57.5 µM (top of the series)), 14.6% (inactive). Besides, the max response in assay [3] (setting [7]) is 8.52% and 9.84%; in assay [3] (setting [8]), 14.7% and 27.6%. Also, the Potency entry in assay [4] was “inactive”.

For `CC(=O)Nc1nnc(S(N)(=O)=O)s1`, the compound was called inactive in assay [1], in assay [2] and in assay [5]. In addition, the activity change, negative = inhibition in assay [3] (at 25.7 µM (top of the series)) is -1.69% (inactive); in assay [3] (at 57.5 µM (top of the series)), -0.868% (inactive). Also, the max response in assay [3] (setting [7]) is 6.43% and 19.5%; in assay [3] (setting [8]), 5.21% and 17%. Besides, the Potency result in assay [4] was “inactive”.

Take `c1cnc(N2CCN(Cc3ccc4c(c3)OCO4)CC2)nc1`: the result in assay [1], in assay [2] and in assay [5] was inactive. In addition, the figures for the activity change, negative = inhibition in assay [3] (at 25.7 µM (top of the series)) and in assay [3] (at 57.5 µM (top of the series)) were 3.16% (inactive) and 2.74% (inactive), respectively. For the same compound, the max response in assay [3] (setting [7]) is -1.42% and -12.3%; in assay [3] (setting [8]) it was 3.03% and -8.1%. Further, the Potency result in assay [4] was “inactive”.

For `CCn1ccnc1CC1COc2ccccc2O1` (stereo not drawn), in assay [3] (at 57.5 µM (top of the series)), the activity change, negative = inhibition was 1.49% (inactive). Moreover, the max response in assay [3] (setting [7]) came to 56.5%; in assay [3] (setting [8]), 60.7%. The Potency entry in assay [4] was “inactive”. Further, in assay [5], the outcome was inactive.

With `CCOC(=O)c1cnc2c(cnn2CC)c1NN=C(C)C`, the compound was classed as inactive in assay [1], in assay [2] and in assay [6]. Further, the Potency result in assay [4] was “inactive”.
